Consider 19 compounds from PubChem BioAssay (NCATS).

Unmarked numbers belong to inactive results. Inconclusive results are not listed. Calls of active or inactive are those of the source. Calls come from the whole dose curve; as a rule, active = well fitted curve in the direction sought with a large enough effect; inconclusive = small, poorly fitted or top-dose-only effect, or another doubt; inactive = no such curve, though single readings can be large; an effect the other way counts as inactive or inconclusive.

The target in test [1] is Glutathione peroxidase 1 (Homo sapiens) (UniProt P07203). The test can be described thus: Primary qHTS Assay for Inhibitors of Recombinant Selenoprotein Glutathione Peroxidase 1 (GPX1) (AID 1845191). For activity, negative = inhibition: % is set by controls: 0 for no effect and ±100 for the full control effect. Note: nearly all actives have a fitted effect of over 65% in size. Summed up:
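GR-coupled assay: compounds preincubated 30 min at room temperature with GPX1, then reaction started with CHP; final 10 nM GPX1, 1 mM GSH, 0.5 mM CHP, 0.5 mM NADPH, 100 nM GR, 0.01% BSA, pH 7.5 Tris buffer. NADPH fluorescence (340/450 nm) read at 0 and 15 min.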
Background: qHTS replaces the single test concentration by a dilution series.

Test [2] concerns the target Phospholipid hydroperoxide glutathione peroxidase GPX4 (Homo sapiens) (UniProt P36969). As to the kind of experiment: Primary qHTS Assay for Inhibitors of Recombinant Selenoprotein Glutathione Peroxidase 4 (GPX4) (AID 1845192). For activity change, negative = inhibition: series mostly up to about 50 µM; % is set by controls: 0 for no effect and ±100 for the full control effect. Note: nearly all actives have a fitted effect of over 65% in size. Summed up: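 GR-coupled assay: recombinant GPX4 preincubated 30 min with compound at room temperature; final 200 nM GPX4, 1 mM GSH, 0.5 mM cumene hydroperoxide, 0.5 mM NADPH, 100 nM GR, 0.01% BSA, pH 7.5 Tris. NADPH fluorescence (340/450 nm) read at 0 and 15 min.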

The target of test [3] is Luciferin 4-monooxygenase (Photinus pyralis) (UniProt P08659). The test can be described thus: Primary firefly luciferase (FLuc) qHTS assay for identification of artifact compounds. (AID 1845220).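 For activity change, negative = inhibition: series mostly up to about 54 µM; plate controls were DMSO vehicle for no effect and no enzyme for full effect.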 Note: nearly all actives have a fitted effect of over 60% in size. Summed up: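 Titrated compounds were incubated 15 min at RT, protected from light, with luciferin and ATP at 10 uM; reaction started with 10 nM FLuc, luminescence imaged at 5 min, and concentration-response fitted by Hill equation.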

The nature of test [4]: Primary fluorescence-based thiol-reactive (MSTI) qHTS assay for identification of artifact compounds. (AID 1845221).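 For activity change, negative = thiol reactive: series mostly up to about 54 µM; thiol-reactive compounds lower the probe fluorescence signal.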 Note: nearly all actives have a fitted effect of over 65% in size. Note: potency is the fitted concentration of half-maximal effect. Summed up:
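A multi-concentration qHTS design tested compounds against 4 uM MSTI, pH 7.4 phosphate-buffered saline. Plates were protected from light for 1 h at room temperature before imaging fluorescence.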

The subject of test [5] is Nanoluciferase (engineered Oplophorus gracilirostris luciferase). As to the kind of experiment: Primary Nanoluciferase (NLuc) qHTS assay for identification of artifact compounds. (AID 1845222).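 Note: NLuc secreted into diluted conditioned medium of S16 cells; series mostly up to about 54 µM; 0% = DMSO and -100% = no enzyme.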 Summed up: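 qHTS format, against NLuc in S16 cell-conditioned medium. Nano-Glo substrate 1:100 was added after 15 min at room temperature. Luminescence was taken after a further 5 min.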

Test [6] can be described thus: Primary redox qHTS assay for identification of artifact compounds. (AID 1845223).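 Note: 0% = DMSO and 100% = reference compound.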 In short, it runs like this: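 Amplex Red (25 uM) and HRP (250 mU/mL) in HBSS, with compounds for 15 min, then 250 uM DTT for 30 min, room temperature, dark. Fluorescence 525/598 nm read; normalized to DMSO and 10 uM DA3003; Hill fit.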

Chain of Phospholipid hydroperoxide glutathione peroxidase GPX4 (Homo sapiens) (P36969 whole entry, looked up): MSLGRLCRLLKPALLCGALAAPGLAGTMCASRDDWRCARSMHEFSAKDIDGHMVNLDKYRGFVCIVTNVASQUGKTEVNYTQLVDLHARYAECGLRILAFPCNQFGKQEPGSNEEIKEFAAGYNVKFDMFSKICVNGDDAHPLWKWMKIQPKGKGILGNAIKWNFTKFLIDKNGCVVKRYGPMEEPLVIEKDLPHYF
Chain of Glutathione peroxidase 1 (Homo sapiens) (P07203 whole entry, looked up): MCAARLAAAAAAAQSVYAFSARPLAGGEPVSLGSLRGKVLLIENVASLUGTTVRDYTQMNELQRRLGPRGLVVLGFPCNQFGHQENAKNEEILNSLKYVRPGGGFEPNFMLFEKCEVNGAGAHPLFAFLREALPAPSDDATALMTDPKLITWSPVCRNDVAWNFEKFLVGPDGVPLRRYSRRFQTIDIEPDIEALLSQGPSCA

`COc1cc(/C=C/C(=O)O[C@@H]2C[C@@](O)(C(=O)O)C[C@@H](O)[C@@H]2O)ccc1O`: the Potency result in test [1], in test [2], in test [3], in test [5] and in test [6] was “inactive” throughout. Besides, in test [4], the Potency was 6.56 µM (active).
Turning to `COc1cc2nc(=NC(=O)c3cccnc3)n3c(c2cc1OC)NCC3`, the Potency entry in test [1], in test [2], in test [3], in test [4], in test [5] and in test [6] was “inactive” in each case.
For the compound `CC1CC(O)/C=C/C(O)/C=C\C(=O)O1` (centres undefined), the Potency result in test [1], in test [2], in test [3], in test [4], in test [5] and in test [6] was “inactive” in each case.
As to `C/C(=C\CCC1(C)C2CC3C(C2)C31C)C(=O)O` (centres undefined), the Potency result in test [1], in test [2], in test [3], in test [4], in test [5] and in test [6] was “inactive” in each case.
Take `C=C(COC(=O)C(C)C)C1Oc2cc(C(C)=O)ccc2C1OC(=O)C(C)C` (centres undefined): the Potency result in test [1], in test [2], in test [3], in test [4], in test [5] and in test [6] was “inactive” throughout.
For the compound `C[C@H]1CC[C@@]2(OC1)O[C@H]1CC3C4CC[C@H]5C[C@@H](O[C@@H]6O[C@H](CO)[C@H](O[C@@H]7O[C@H](CO)[C@@H](O)[C@H](O[C@@H]8OC[C@@H](O)[C@H](O)[C@H]8O)[C@H]7O[C@@H]7O[C@H](CO)[C@@H](O)[C@H](O)[C@H]7O)[C@H](O)[C@H]6O)[C@H](O)C[C@]5(C)C4=CC(=O)[C@]3(C)[C@H]1[C@@H]2C` (some centres undefined), the Potency result in test [1] and in test [2] was “inactive” in each case. Besides, the activity change, negative = inhibition in test [3] is 4.7% [at 11.6 µM]. Moreover, in test [4], the activity change, negative = thiol reactive is 203% [at 11.5 µM]. In addition, the activity, negative = inhibition in test [5] is 0% [at 11.6 µM]. In addition, the redox activity (% of DA3003) in test [6] was 3.4% [at 11.5 µM].
For the compound `CSCC1OC(n2cnc3c(=O)[nH]cnc32)C(O)C1O` (centres undefined), the Potency result in test [1], in test [2], in test [3], in test [4], in test [5] and in test [6] was “inactive” throughout.
As for `CNc1nc(Nc2cn(C(C)(C)C#N)nc2C)ncc1C(F)(F)F`, the Potency entry in test [1], in test [2], in test [3], in test [4], in test [5] and in test [6] was “inactive” in each case.
Consider `CC1(C)CC[C@]2(C(=O)O[C@@H]3O[C@H](CO)[C@@H](O)[C@H](O)[C@H]3O)[C@H](O)C[C@]3(C)C(=CCC4[C@@]5(C)CC[C@H](O[C@@H]6OC[C@@H](O)[C@H](O)[C@H]6O)[C@@](C)(C(=O)O)C5CC[C@]43C)[C@@H]2C1` (some centres undefined), for which the Potency result in test [1], in test [2], in test [3], in test [4], in test [5] and in test [6] was “inactive” each time.
In the case of `C=C1CC[C@@H]2[C@](C)(CO)[C@H](O[C@@H]3O[C@H](CO)[C@@H](O)[C@H](O)[C@H]3O)CC[C@@]2(C)[C@@H]1C/C=C1/C(=O)OC[C@H]1O`, the Potency result in test [1], in test [2], in test [3], in test [5] and in test [6] was “inactive” in each case. Also, the Potency in test [4] was 6.53 µM (active).
Consider `C=CC1(C)CC=C2C(CCC3C(C)(C(=O)O)CCCC23C)C1` (centres undefined), for which the Potency result in test [1], in test [2], in test [3], in test [4], in test [5] and in test [6] was “inactive” throughout.
On to `CC1(C)CCC[C@]2(C)C1CC=C(CO)[C@H]2CC/C(=C/CO)CO` (some centres undefined), for which the Potency result in test [1], in test [2], in test [3], in test [4], in test [5] and in test [6] was “inactive” throughout.
On to `O=C(O)Cn1nnc(-c2ccc(CN(CCCCOc3ccc(CN4CCCC4)cc3)CCc3ccccc3)cc2)n1`, for which the Potency result in test [1], in test [2], in test [3], in test [4], in test [5] and in test [6] was “inactive” throughout.
Take `CC1(C)CCCC2(C)c3c4c(c(=O)oc(=O)c3=CCC12)=CCC1C(C)(C)CCCC41C` (centres undefined): the Potency entry in test [1], in test [2], in test [3], in test [4], in test [5] and in test [6] was “inactive” throughout.
Turning to `CC(C)[C@](O)(c1ccc2cc(OC(F)F)c(OC(F)F)cc2c1)c1cn[nH]n1`, the Potency result in test [1], in test [2], in test [3], in test [4], in test [5] and in test [6] was “inactive” throughout.
For `CC(C)(O)C(O)C(=O)OCc1ccc(O[C@@H]2O[C@H](CO)[C@@H](O)[C@H](O)[C@H]2O)cc1` (some centres undefined), the Potency entry in test [1], in test [2], in test [3], in test [4], in test [5] and in test [6] was “inactive” throughout.
For the compound `C=C1CCC2C(C)(C)CCC[C@]2(C)[C@H]1CC/C(C)=C/C(=O)O` (some centres undefined), the Potency result in test [1], in test [2], in test [3], in test [4], in test [5] and in test [6] was “inactive” in each case.
`COc1cccc(C)c1C(=O)O[C@@H]1C[C@H](O[C@H]2[C@H](O)C[C@H](O[C@@H]3CCC[C@H]4[C@H]3C=C[C@@H]3CCCC/C=C/[C@H]5C=C(C(=O)O)[C@@H](C)C[C@@]56OC(=O)C(=C6O)OC(=O)[C@@]34C)O[C@@H]2C)O[C@H](C)[C@H]1O`: the Potency result in test [1] and in test [2] was “inactive” in each case. For the same compound, in test [3], the activity change, negative = inhibition was 4.15% [at 11.6 µM]. In test [4], the activity change, negative = thiol reactive was 170% [at 11.5 µM]. In addition, the activity, negative = inhibition in test [5] is 4.95% [at 11.6 µM]. Moreover, in test [6], the redox activity (% of DA3003) was -8.49% [at 11.5 µM].
In the case of `C[C@@H]1O[C@@H](O[C@H]2[C@@H]3C=CO[C@@H](O[C@@H]4O[C@H](CO)[C@@H](O)[C@H](O)[C@H]4O)[C@@H]3[C@@]3(CO)O[C@@H]23)[C@H](O)[C@H](OC(=O)/C=C/c2ccc(O)cc2)[C@H]1OC(=O)/C=C/c1ccc(O)cc1`, the Potency result in test [1], in test [2], in test [3], in test [4], in test [5] and in test [6] was “inactive” each time.
